# A selection: hits, their analogues and other compounds. The true share with any hit is near 6.1%.
# DRD3 antagonist – qHTS of D3 Dopamine Receptor Antagonist: qHTS | D(3) dopamine receptor (Homo sapiens), P35462 | D3R cells, DiscoveRx beta-arrestin luminescence, antagonist mode; active compounds read low | max response, negative = inhibition, % | 2.5% of 360,000 active | AID 652054, 2013; in the data active means max response below about -50%; further: on the % scale 0 is the no-effect control and ±100 the full control effect
#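 Cells plated overnight at 1500 cells/well, then exposed to library compounds with dopamine controls for 90 minutes at 37 degrees C. DiscoveRx reagent added for 30–60 minutes at room temperature; luminescence read, quantitative HTS format.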
# DRD3 agonist – qHTS of D3 Dopamine Receptor Agonist: qHTS | max activation, % | D(3) dopamine receptor (Homo sapiens), P35462 | 0.58% of 410,000 active | D3R DiscoveRx beta-arrestin cells, luminescence, 90 min; in the data active means max activation above about 30%; further: 0% is about no effect
#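 Agonist-mode cell screen: cells plated at 1500/well and incubated overnight at 37 °C, then exposed to library compounds for 90 min at 37 °C. Detection reagent was added for 30–60 min at room temperature, and luminescence was read.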
# D1 antag – Antagonist of Human D 1 Dopamine Receptor: qHTS; 3.2% of 360,000 active; AID 504652, 2011; activity change, negative = inhibition, % at 10 µM; D(1A) dopamine receptor (Homo sapiens), P21728; HEK293 TREx D1 cells, calcium flux, dopamine EC80; active compounds read low; in the data active means activity change below about -30%; further: on the % scale 0 is the no-effect control and ±100 the full control effect
# Target sequence (P21728 whole entry, looked up): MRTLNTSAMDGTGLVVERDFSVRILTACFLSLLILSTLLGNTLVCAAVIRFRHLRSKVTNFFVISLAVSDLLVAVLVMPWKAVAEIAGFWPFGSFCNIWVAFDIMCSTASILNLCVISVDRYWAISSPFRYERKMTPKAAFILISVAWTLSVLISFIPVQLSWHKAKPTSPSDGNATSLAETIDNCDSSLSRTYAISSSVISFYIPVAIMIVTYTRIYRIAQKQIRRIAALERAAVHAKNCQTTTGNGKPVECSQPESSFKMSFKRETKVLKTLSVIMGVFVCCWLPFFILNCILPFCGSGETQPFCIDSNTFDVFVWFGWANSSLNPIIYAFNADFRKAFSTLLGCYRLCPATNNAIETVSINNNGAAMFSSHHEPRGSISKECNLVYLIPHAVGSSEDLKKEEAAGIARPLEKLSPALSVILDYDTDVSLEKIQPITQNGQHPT
#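 Cells carrying a force-coupled, tetracycline-inducible human D1 receptor report calcium flux. Each well gets a 10 s baseline, compound with 180 s monitoring, then an EC80 dopamine stimulus with a second 180 s kinetic read.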
# D1 PAM – Potentiators of Human D1 Dopamine Receptor: qHTS. D(1A) dopamine receptor (Homo sapiens), P21728. HEK293 TREx D1 cells, calcium flux, dopamine EC20 potentiation. potentiation, % at 10 µM. 0.036% of 360,000 active. AID 504651, 2011; in the data active means potentiation above about 30%; further: 0% is about no effect
# D1 ag – Allosteric Agonists of the Human D1 Dopamine Receptor: qHTS; AID 504660, 2011; HEK293 T-REx D1 cells, calcium flux, agonist mode; D(1A) dopamine receptor (Homo sapiens), P21728; 1% of 360,000 active; activation, % at 2 µM; in the data active means activation above about 30%; further: 0% is about no effect
#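 Inducible HEK293 T-REx D1 cells, force-coupled to calcium signalling, were plated at 4000 cells/well with tetracycline and held overnight at 30 C. After no-wash calcium dye loading, compound-evoked calcium rise over 180 s flagged agonists.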
# The depositor's hits bear a star; ? = inconclusive; · = no result given.
SMILES,DRD3 antagonist,DRD3 agonist,D1 antag,D1 PAM,D1 ag
CN(C)c1ccc(C(=S)N2CCN(Cc3ccccc3)CC2)cc1,-50*,-19,11,-4,0
CC(=O)Oc1cc2c(cc1OC(C)=O)C(=O)CCCC2,-2,66*,·,·,·
Cc1ccc(-n2c3c(cc(-c4nc(-c5ccc(Cl)cc5)cs4)c2=O)C(=O)CC(C)(C)C3)cc1C,·,-8,1,0,4
Cc1cc(-c2nnc(SCC(=O)Nc3ccccc3C(F)(F)F)o2)c(C)n1-c1ccccc1,-28,-3,-1,-4,52*
COc1ccc(N(Cc2ccccc2)C(=O)CSc2nnc(Cn3nnc4ccccc43)o2)cc1,-6,-2,10,3,4
Cc1cccc(N2CCN(C(=O)c3cccc(N4CCCC4=O)c3)CC2)c1C,12,10,-8,4,2
CCOc1ccc(NC(=O)C2CCN(c3nnc(-n4c(C)ccc4C)s3)CC2)cc1,·,-5,-7,-1,-4
Cc1ccc(SCC(=O)Nc2ccc(O)c(-c3nc4cc(C)ccc4o3)c2)cc1,·,1,-83*,-1,-1
COC(=O)COc1ccc(S(=O)(=O)Nc2ccc3c(c2)OCCO3)cc1C,-5,3,-19,3,12
COc1cc(NC(=O)CSc2nnc3ccccn23)cc(OC)c1OC,-3,-6,·,·,·
CC(C)Nc1nc(Nc2ccccc2Cl)c2sccc2n1,8,-10,·,·,·
CCOC(=O)C(CC)/C(C)=N/NC(=O)c1ccc([N+](=O)[O-])cc1 (stereo not given),-64*,-4,5,0,1
COc1ccc(-c2noc(CCC(=O)NCCCN3CCN(c4ccccc4F)CC3)n2)cc1,-95*,-13,-56*,-17,31*
O=S(=O)(c1c(F)cccc1F)N1CCN(S(=O)(=O)c2c(F)cccc2F)CC1,·,·,-30*,0,1
CCOc1ccccc1NC(=O)COn1nnc2ccc(Cl)cc21,-4,-8,-5,5,30*
Cc1cccc2cc(C(c3nnnn3Cc3ccc4c(c3)OCO4)N3CCCC3)c(=O)[nH]c12 (stereo not given),-51*,12,8,-2,2
CCC[C@@H](CN1CCC[C@H]1CN1C(N)=NC[C@@H]1Cc1ccccc1)N1C[C@@H]([C@H](C)CC)N(CCc2ccc(Cl)c(Cl)c2)C1=N,-64*,-47,·,·,·
CN1CCN(C(=O)C2(NC(=O)Nc3cccc(F)c3)CCCCC2)CC1,-29,-2,-30*,-4,3
CCCNC(=O)C1(C)CCCN(Cc2ccccc2F)C1 (stereo not given),4,-2,·,·,·
COc1cc([N+](=O)[O-])ccc1NC(=O)NCc1cccnc1,0,-10,-3,-2,0
CSc1nsc(NC(=O)OCc2ccc(Cl)cc2)n1,-3,-4,-36*,-6,26
O=C1Cc2c([nH]c3ccc([N+](=O)[O-])cc23)-c2ccccc2N1,-23,-24,·,·,·
COc1cc(-c2nc3ccccn3c2NCc2ccccc2)ccc1SC1CCCCC1,118,87*,18,-3,-1
CC(Oc1ccc(Cl)cc1)C(=O)NNC(=S)NC(=O)c1ccco1 (stereo not given),25,-7,-8,-3,44*
CCn1cc(/C=C/c2cc[n+](C)cc2)c2ccccc21,-3,-8,-9,-7,69*
SMILES,DRD3 antagonist,DRD3 agonist,D1 antag,D1 PAM,D1 ag
CCOC(=O)/C(C#N)=C1/SC(CC)C(=O)N1c1ccc(C)cc1 (stereo not given),-57*,11,-5,-4,2
CCc1ccc(NCc2cc3c(C)nn(-c4ccccc4)c3[nH]c2=O)cc1,-28,6,-2,10,2
Cc1ccc(NC(=O)CN(C)C(=O)COC(=O)c2nc3nccc(C)n3n2)cc1,-9,2,17,2,2
COc1ccc(/C=C2\Oc3cc(OC(=O)N4CCOCC4)ccc3C2=O)c(OC)c1,-14,11,-23,-8,37*
CC(O)(c1cccc(F)c1)c1nc(-c2cccc(C(F)(F)F)c2)cs1 (stereo not given),-53*,-16,·,·,·
CCOc1ccccc1NC(=O)CN1CCC(C(=O)c2ccc(F)cc2)CC1,?,-27,2,-5,2
COc1ccc(/C=N/NC(=O)c2nc(-c3ccccc3)n(-c3ccccc3)n2)c(O)c1,-11,4,-61*,-8,8
O=C(Nc1ccc(Br)cc1)C1CCN(S(=O)(=O)c2cccc3nsnc23)CC1,·,-5,-33*,-1,8
Cc1ccccc1CNC(=O)Nc1ccc(Cl)cc1,-1,-4,-46*,-6,4
Cc1cccc(C)c1NC(=O)C[N+](C)(C)CC(O)COc1cccc2ccccc12 (stereo not given),-52*,-15,-3,-4,4
CCc1ccc(C(=O)/C=C/c2ccc([N+](=O)[O-])o2)cc1,-56*,-2,-15,4,0
O=C(Nc1cccc(F)c1)c1ccc(Cn2cc([N+](=O)[O-])cn2)o1,-13,-9,-21,-6,14
COc1ccc(C[C@H]2CN3C(=NC[C@@H]3C(C)C)N2CCNC(=O)CCC2CCCCC2)cc1,?,-64,-10,-3,-4
CCOc1ccccc1NC(=O)Cn1cnc2onc(-c3ccc(F)cc3)c2c1=O,·,7,-16,-4,3
COc1cc(CNCCN(C)C)c(Br)cc1OCC(=O)NCc1ccccc1,-15,-8,-34*,-4,3
CCCN(CCC)C(=O)Cn1c(=O)n(CCCCC(=O)NC2CCCC2)c(=O)c2ccccc21,-19,5,-5,-2,4
CCc1nc2c(OCCn3cccc3)cccn2c1N(C=O)Cc1ccc(OC)cc1,-11,-6,·,·,·
CC(/C=C/c1ccccc1)=N\NC(=O)c1cc(C)nc2ccccc12,-27,-6,-36*,-8,2
N/C(=N\O)c1ccc(N2CCN(c3ncccc3C(F)(F)F)CC2)nc1,40,31*,1,-4,5
